GALK inhibitor = qHTS Assay for Inhibitors of Human Galactokinase (GALK). P51570. Purified GALK, Kinase-Glo residual ATP luminescence. Potency, µM (series often up to 57.5 µM), inactives show top-dose activity change, negative = inhibition, hits mostly inhibitors. 270,000 tested, 0.007% active. AID 1868, 2009; also: potency is read from the fitted curve at half-maximal effect
Target sequence (P51570 whole entry, looked up): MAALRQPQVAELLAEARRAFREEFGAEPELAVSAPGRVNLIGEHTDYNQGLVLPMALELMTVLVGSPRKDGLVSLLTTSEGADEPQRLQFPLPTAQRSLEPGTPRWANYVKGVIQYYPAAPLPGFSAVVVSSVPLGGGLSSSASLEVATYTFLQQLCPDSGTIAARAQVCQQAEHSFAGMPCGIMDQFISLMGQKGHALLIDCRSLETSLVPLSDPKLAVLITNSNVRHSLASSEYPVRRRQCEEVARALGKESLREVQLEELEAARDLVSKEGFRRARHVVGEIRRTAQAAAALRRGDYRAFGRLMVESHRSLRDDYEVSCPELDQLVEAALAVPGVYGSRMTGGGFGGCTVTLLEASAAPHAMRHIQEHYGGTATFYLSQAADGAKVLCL
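Galactose (100 uM) and ATP (35 uM) were turned over by 5 nM GALK for 1 h at RT. Kinase-Glo Plus then converted the remaining ATP into a luminescent signal.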
TrxR1 substrate = qHTS Assay for Substrates of Mammalian Selenoprotein Thioredoxin Reductase 1 (TrxR1): qHTS. AID 588456, 2011. Potency, µM (doses to about 114 µM), for inactives: at the highest dose activity change, negative = substrate turnover. 390,000 tested, 0.01% active. purified TrxR1 substrate turnover, NADPH consumption readout. Thioredoxin reductase 1, cytoplasmic (Rattus norvegicus), O89049; also: potency is read from the fitted curve at half-maximal effect; nearly all actives have a fitted effect of over 50% in size
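Rat TrxR1, dispensed at 90 nM, was prereduced with 400 uM NADPH (final) for 5 min at ~22 deg C, then incubated with compound 15 min before 400 uM selenite. A first-read NADPH fluorescence drop versus no-compound background flagged substrates.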
Giardia killer = Small Molecules that selectively kill Giardia lamblia: qHTS | 340,000 tested, 0.15% active | AID 540267, 2011 | Giardia lamblia trophozoite viability | activity change, % at 7.66 µM, hits read low; in the data active = activity change below about -80%; inconclusive = between about -30% and that limit;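 also: parasites exposed to compound for two days anaerobically before the ATP read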
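Compounds were tested on trophozoites seeded at 100 cells/well and held 48 hrs at 37 deg C anaerobically. An ATP-based luminescent kit measured the remaining live cells.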
GCN5L2 inh = qHTS Assay for Inhibitors of GCN5L2 | 390,000 tested, 0.21% active | GCN5L2 HAT assay, ThioGlo1 CoA-SH fluorescence | Potency, µM (titrated, usually from 58.9 µM), for the others: at the highest dose activity change, negative = inhibition, hits mostly inhibitors | Histone acetyltransferase KAT2A (Homo sapiens), Q92830; also: potency is read from the fitted curve at half-maximal effect
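qHTS, 1536-well. 20nM enzyme, pH 7.5 HEPES/EDTA/Tween-20 buffer; 15 min compound preinc., RT. Start: 75uM H3(1-25), 70uM AcCoA, 50uM ThioGlo1. Read Ex340/Em540 at t=0 (autofluorescence flag) and t=20 min.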
rTrxR1 inhibitor = qHTS Assay for Inhibitors of Mammalian Selenoprotein Thioredoxin Reductase 1 (TrxR1): qHTS. Thioredoxin reductase 1, cytoplasmic (Rattus norvegicus), O89049. recombinant rTrxR1, NADPH fluorescence consumption, selenite substrate. Potency, µM (series often up to 114 µM), for inactives: at the highest dose activity change, negative = inhibition, usual class: inhibitors. 390,000 tested, 1% active. AID 588453, 2011; also: potency is read from the fitted curve at half-maximal effect; nearly all actives have a fitted effect of over 65% in size
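Rat TrxR1 (90 nM in the dispensed reagent) was pre-reduced with 400 uM NADPH for 5 min at room temperature, then incubated with compound for 15 min. After 400 uM selenite was added, NADPH fluorescence (Ex 340/Em 450 nm) was followed for 8 min.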
Pin1 inhibitor = qHTS Assay to Find Inhibitors of Pin1 | Pin1 FP peptide displacement, HiFluor488, 10 min | Potency, µM (doses to about 115 µM), without a hit: at the top dose activity, negative = inhibition, usual class: inhibitors | 390,000 tested, 0.009% active; active = well fitted inhibition curve with a large enough effect in the polarisation, with a control signal flat, not every such curve was filed as active; inconclusive = small, poorly fitted or top-dose-only effect, or effect the other way, or a change in a side signal; inactive = no such curve, though single readings can be large or run the other way; the % refers to the polarisation; also: potency is read from the fitted curve at half-maximal effect
Target sequence (Q13526 whole entry, looked up): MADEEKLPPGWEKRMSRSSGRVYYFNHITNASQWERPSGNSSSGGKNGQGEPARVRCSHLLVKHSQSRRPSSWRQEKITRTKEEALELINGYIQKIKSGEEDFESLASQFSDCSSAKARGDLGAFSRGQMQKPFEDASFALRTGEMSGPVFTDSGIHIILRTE
An asterisk follows results filed as active; ? = inconclusive; / = not tested or not shown; ! = not confirmed by another sample; [ ] = remark or other dose. An excerpt weighted towards active compounds, which were near 1.3% of everything screened. Unless noted, calls follow the shape of the dose curve; as a rule, active = well fitted curve in the direction sought with a large enough effect; inconclusive = small, poorly fitted or top-dose-only effect, or another doubt; inactive = no such curve, though single readings can be large; an effect the other way counts as inactive or inconclusive. % is scaled to controls: 0 for no effect and ±100 for the full control effect.

SMILES	GALK inhibitor	TrxR1 substrate	Giardia killer	GCN5L2 inh	rTrxR1 inhibitor	Pin1 inhibitor
O=C1NN(c2ccc(Cl)c(Cl)c2)C(=O)/C1=C/c1cccc(OC(=O)c2cccs2)c1	-8%	/	/	35µM*	/	/
CNc1ncnc(Sc2nc(N)nc3nc[nH]c23)c1[N+](=O)[O-]	/	13%[57.1 µM]	6	/	1.3µM*	4%
CCOC(=O)/C=C/C(=O)N1CCc2ccccc21	3%	-13%	-15	-2%	?	9%
Cc1ccc(NCc2ccc(O)c3ncccc23)cc1C	0%	5%	1	-7%	2µM*	-2%
Cc1nnnn1/C(=C\c1ccccc1)C(=O)OCC(=O)NC(C)(C)C	-2%	-3%	-4	12%	50µM*	-8%
O=C(O)CCCN1C(=O)/C(=C\c2ccco2)SC1=S	9%	7%[57.1 µM]	4	-9%	22µM*	/
Cc1ccc(N2C(=O)CC(Sc3ccccc3C(=O)O)C2=O)cc1C (stereo not given)	0%	9%	4	3%	-64%	-2%
CC[C@H](C)[C@H](NC(=O)[C@H](Cc1ccc(O)cc1)NC(=O)[C@H](Cc1cnc[nH]1)NC(=O)[C@H](CCCNC(=N)N)NC(=O)[C@H](CC(C)C)NC(=O)[C@H](C)NC(=O)[C@H](CO)NC(=O)[C@H](Cc1ccc(O)cc1)NC(=O)[C@H](Cc1ccc(O)cc1)NC(=O)[C@H](CCCNC(=N)N)NC(=O)[C@H](C)NC(=O)[C@H](CCSC)NC(=O)[C@H](CC(=O)O)NC(=O)[C@H](CCC(=O)O)NC(=O)[C@H](C)NC(=O)[C@@H]1CCCN1)C(=O)N[C@@H](CC(N)=O)C(=O)N[C@@H](CC(C)C)C(=O)N[C@H](C(=O)N[C@H](C(=O)N[C@@H](CCCNC(=N)N)C(=O)N[C@@H](CCC(N)=O)C(=O)N[C@@H](CCCNC(=N)N)C(=O)N[C@@H](Cc1ccc(O)cc1)C(N)=O)[C@@H](C)O)[C@@H](C)CC	/	/	/	-9%	/	/
CCC/C=C1/CCCOC(C(=O)NCc2ccc(C)o2)(C(F)(F)F)C1 (stereo not given)	/	-9%	19	-19%	13µM*	?
CCOC(=O)/C=C/C(=O)OCC(=O)N1CCN(C(=O)c2ccco2)CC1	2%	-7%	-6	-2%	50µM*	-15%
O=C(NCCc1ccccc1)c1ccc2nc(-c3ccco3)c(-c3ccco3)nc2c1	0%	-1%	7	?	3.2µM*	?
CC1=C(C(=O)OCc2ccc3nsnc3c2)N2C(=O)[C@@H](NC(=O)OCc3ccc4nsnc4c3)[C@H]2SC1	/	4%	/	/	?	/
COc1ccc(-c2noc(-c3cccnc3N3CCN(c4ccc(OC)cc4)CC3)n2)cc1	/	-19%	/	-8%	-19%	?
CN(C)S(=O)(=O)c1cccc(-n2sc3ccccc3c2=O)c1	7%	-1%[57.1 µM]	-5	1.6µM*	82%[57.1 µM]	-4%
Cc1ccsc1C1NC(=O)c2c(sc3c2CCCC3)N1 (stereo not given)	1%	0%	3	-4%	45µM*	-3%
Cc1cccc(N(Cc2cc(=O)[nH]c3ccccc23)C(=O)CCl)c1	/	10%	5	0%	4µM*	/
Cc1cccnc1NCc1ccc(O)c2ncccc12	4%	-12%	6	-3%	?	3%
CCOC(=O)CC[C@H](NC(=O)Cn1cnc2c(NCc3ccccc3)ncnc21)C(=O)OCC	/	-2%	21	-2%	16%	2%
CCOc1cc(NC(=S)NCCCN2CCOCC2)c(OCC)cc1NC(=O)CC(C)C	-3%	1%[57.1 µM]	6	-7%	22µM*	-2%
Cc1ccc(NS(=O)(=O)c2cc3c(cc2Cl)CCC(=O)N3)cc1C	/	/	/	/	/	-1%
O=C(NCCc1ccccc1)c1ccc2c(c1)OCCO2	6%	7%[57.1 µM]	-81*	-17%	12%[57.1 µM]	-3%
Cc1ccc(-c2nc3ncccn3c2Nc2ccc3c(c2)OCCO3)o1	-2%	1%	-2	-1%	40µM*	-3%
Nc1nc(SCc2ccccc2)c2[nH]cnc2n1	/	-4%	-2	-3%	4%	-10%
O=[N+]([O-])c1c(NCCO)cc(N2CCCCC2)c2nonc12	-2%	-3%[57.1 µM]	17	1%	-2%[57.1 µM]	15%
C[C@H](C(=O)OCO/N=[N+](\[O-])N1CCCC1)c1cccc2ccccc12	/	-10%	-15	/	18µM*	-11%
SMILES	GALK inhibitor	TrxR1 substrate	Giardia killer	GCN5L2 inh	rTrxR1 inhibitor	Pin1 inhibitor
CC(C)(C)OC(=O)N[C@@H](Cc1ccccc1)c1nnc(S(=O)(=O)Cc2ccccc2)o1	0%	/	/	31%	/	/
Cc1csc(CNc2ncnc3cc(-c4ccc5c(c4)OCO5)ccc23)n1	/	/	/	/	/	13%
COc1cccc(C(=O)NNS(=O)(=O)c2ccc(C)cc2)c1	2%	1%	11	-6%	11%	-6%
O=C(CC(Nc1cccc(Cl)c1Cl)C(=O)O)c1ccccc1 (stereo not given)	-3%	2%	19	3%	40µM*	-6%
CC(CCc1ccccc1)NC(=O)COC(=O)c1ccc(S(C)(=O)=O)c([N+](=O)[O-])c1 (stereo not given)	10%	2%[57.1 µM]	1	-13%	0.79µM*	25%
Cc1cccc(NC(=O)c2ccc(F)c(S(=O)(=O)NCc3ccco3)c2)c1	-8%	-8%	-8	-25%	79µM*	-5%
CS(=O)(=O)c1ccc(C(=O)OCc2nnc(-c3ccccc3)o2)cc1[N+](=O)[O-]	4%	5%	5	-16%	1µM*	7%
COc1ccc(Cl)cc1NC(=O)Cn1c(=O)n(CCC(=O)NCc2ccc3c(c2)OCO3)c(=O)c2ccccc21	/	5%	/	3%	31%	44%
O=C(CCCC(=O)N1CCN(c2ccc([N+](=O)[O-])cc2)CC1)c1ccccc1	0%	-10%	0	-2%	-12%	8%
COCC(C)OC(=O)/C(C#N)=C\c1coc2ccc(C)cc2c1=O (stereo not given)	-4%	7%	2	-3%	28µM*	?
Nc1nonc1C(=O)N/N=C/c1cc2c(cc1Br)OCO2	0%	9%	55	0%	44%	70%
CCn1c(=O)c2cc(C(=O)NCCc3cc(OC)ccc3OC)sc2c2ccccc21	/	9%	/	-12%	22%	-1%
CC(C)(C)c1ccc(S(=O)(=O)/C=C/C#N)cc1	/	5%[57.1 µM]	/	?	2.1µM*!	/
CCOC(=O)CSC1=NC(=O)/C(=C/c2ccc(OC)cc2)S1	1%	-13%	8	0%	16µM*	?
CN(C(=O)C=Cc1ccco1)c1ccccc1	/	4%[11.4 µM]	-17	/	-3%[11.4 µM]	-3%
CCc1nnc(NS(=O)(=O)c2ccc(NC(=S)NC(=O)c3cccnc3)cc2)s1	3%	8%[57.1 µM]	4	1%	1%[57.1 µM]	4%
Cc1ccc(-c2cc(-c3ccc4c(c3)OCO4)c(C#N)c(N)n2)o1	6%	29%	23	?	-23%	42%
Cc1ccc(CS(=O)(=O)c2ncc(Cl)c(C(=O)Nc3nnc(C(C)C)s3)n2)cc1	4%	4%	-2	-2%	32µM*	6%
COc1ncc2nc(-c3cccs3)c(=O)n(-c3ccccc3)c2n1	/	/	/	40µM*	/	/

Source: PubChem (National Center for Advancing Translational Sciences (NCATS))
